In PubChem BioAssay (NCI):
Where “and” joins values, the source holds several entries; their conditions need not be identical. Identical values can stand only once. Compounds without any hit were thinned out: in the full panel of roughly 83,000, 20% have a hit.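 How to read the values: 0–100, growth inhibition (40 = 60% inhibited); 0, no net growth; -100 to 0, cell death (-40 = 40% of starting cells died; -100 = all dead).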 A number with no mark means an inactive call. Calls of active or inactive are those of the source. Rule for the calls: active = growth percent below 10; inactive = the rest.

System: MDA-MB-468 breast
Assay: NCI-60 one-dose screen, 48 h (100 = growth as untreated, 0 = no growth, -100 = all killed)
Conditions: 10 µM unless noted

Row | SMILES | growth
1 | CCOc1ccc(C(=O)Nc2ncc(Cc3ccc(F)cc3)s2)cc1 | 31.9%
2 | O=S(=O)(Nc1ccc(-n2cnc3cc(-c4ccc(O)cc4)ccc32)cc1)C1CC1 | 111%
3 | NS(=O)(=O)c1ccc(Nc2nc(SCc3ccccc3)nc3ccccc23)cc1 | 65.4%
4 | CCC(=O)Oc1ccc(-c2ccccc2)cc1Br | 98.4%
5 | O=S(=O)(NCCCNc1nccc(-c2c(-c3cccc(F)c3)nc3occn23)n1)c1cccc2ccccc12 | 15.3%
6 | Nc1nc(C(=O)N/N=C/c2ccc(N3CCOCC3)cc2)nn1-c1ccc(S(N)(=O)=O)cc1 | 105%
7 | COc1cccc(C(=O)NNc2nc(Cl)nc(Cl)n2)c1 | 102%
8 | O=C(c1ccc(C(F)(F)F)c(Cl)c1)N(Cc1ccc(Cl)cc1)c1ccc(-c2cc(C(F)(F)F)[nH]n2)c(O)c1 | -11.5% (active)
9 | CCOC(=O)c1[nH]c2c(c1C)-c1[nH]c(=O)c(S(=O)(=O)c3ccccc3)cc1SC2 | 23.9% [100 µM]
10 | O=[N+]([O-])c1ccc2nc(N/N=C/c3ccc(O)cc3)sc2c1 | 64.2%
11 | Cc1ccc(S(=O)(=O)N/N=C\c2cc(Cl)ccc2O)cc1 | 68.4%
12 | Cn1ncc2ncc(-c3ccc4ncc(C#N)c(N5CCc6cc(F)c(Cl)cc65)c4c3)cc21 | 8.25% (active)
13 | COc1ccc([C@@H]2[C@@H](Oc3ccccc3)C(=O)N2c2cc(OC)c(OC)c(OC)c2)cc1F | 4.05% (active)
14 | COc1ccc(-c2oncc2-c2cc(OC)c3c(c2)OCO3)cc1 | 10.3%
15 | Cc1ccc(/C=N/Nc2nc(Nc3ccccc3)nc(Nc3ccc(S(N)(=O)=O)cc3)n2)cc1 | 65%
16 | COCCn1cc(-c2csc(-c3c[nH]c4ccccc34)n2)c2cccnc21 | -6.7% (active)
17 | NS(=O)(=O)c1ccc(NC(=O)/C(=C\c2ccc(Cl)cc2Cl)NC(=O)c2ccccc2)cc1 | 110%
18 | CCCCNC(=O)NS(=O)(=O)c1ccc(N2N=C(c3ccc(C)cc3C)CC2c2ccc(N(C)C)cc2)cc1 (centres undefined) | 60%
19 | CS(CCCCN=C=S)=NC(=O)c1c(F)c(F)c(F)c(F)c1F (centres undefined) | 30.1%
20 | Cc1nc2ccccc2c(/C=C/c2ccc(F)cc2)c1C(=O)/C=C/c1ccccc1 | 17%
21 | CCNC(=O)Oc1ccc(/C(=C(/C)c2ccc(Cl)cc2)c2ccc(OCCN3CCCC3)cc2)cc1 | 84.1%

Row | SMILES | growth
22 | COc1cc(N=Nc2ccc(N)cc2)c(OC)cc1N=Nc1ccccc1.[Cl][Zn][Cl] | 118%
23 | Cc1cc(-c2ccccc2)cc(C)n1 | 103%
24 | Clc1cc(Cl)c2nc(-c3ccc(-c4ccc(/C=N/NC5=NCCN5)cc4)s3)cn2c1 | 103%
25 | CCOc1cc2c(cc1OCC)C(c1cc(OC)c(O)cc1Cl)NCC2 (centres undefined) | 61.4%
26 | Cc1ccc2[nH]c(-c3ccc(S(C)(=O)=O)cc3)c(/C=N/N=C(N)N)c2c1 | 81.1%
27 | CN(C)c1nc(N)nc(Cn2c(-c3nonc3N)nc3ccccc32)n1 | 23.2%
28 | O=c1cc(-c2ccc(OCc3ccccc3)cc2)oc2c(I)c(OCc3ccccc3)cc(OCc3ccccc3)c12 | 102%
29 | NS(=O)(=O)c1ccc(C(=O)N=Nc2c(O)[nH]c3c(F)cccc23)cc1 | 96.3%
30 | COc1cc(OCc2cccc(Br)c2C)cc(OC)c1C=O | 20.8%
31 | CC1=CC(C)(C)NC(=S)N1c1ccc(Cl)cc1 | 97.6% and 105%
32 | CC1(C)OC(=O)C(=Cc2cccc(Br)c2)C(=O)O1 | 111%
33 | COc1ccc(C(=O)NCCNc2nccc(-c3c(-c4ccc(F)cc4)nc4sccn34)n2)cc1 | 67.5%
34 | CCCCOc1nc2ccc(Cl)cc2cc1/C=C/C(=O)/C=C1/CC(c2cc3cc(Cl)ccc3nc2OCCCC)Nc2ccccc2N1 (centres undefined) | 103%
35 | CC(C)=CC/C=C(/C)[C@H]1CC[C@]2(C)[C@@H]1CC[C@@H]1[C@@]3(C)CCCNC(C)(C)[C@@H]3CC[C@]12C | -50.1% [100 µM] (active)
36 | CCCCCCCCCCCCCCCC1=NCC[N+]1(CCO)CCO | 55.2%
37 | CC1CCN(CCCCCOc2ccc3oc4ccccc4c(=O)c3c2)CC1 | 41.6%
38 | CCc1ccc(SC2c3ccc(N(CC)CC)cc3Oc3nc(N)c(C#N)c(N)c32)cc1 (centres undefined) | -41% (active)
39 | CC(C)OC(C(=O)O)c1ccccc1 (centres undefined) | 113%
40 | O=C1C=CC(=O)N1c1ccccc1 | 106%
41 | O=C(c1ccccc1)N(C(=S)NCCc1ccc(Cl)cc1)c1ccc(Cl)cc1 | 16.7%
42 | COc1ccc(-n2nc3c(c2-c2ccc(OC)c(OC)c2)-c2oncc2CC3)cc1 | 90.1%

Row | SMILES | growth
43 | CCN(CC)C(=O)C[N+](C)(C)CCOC(c1ccccc1)c1ccccc1 | 109%
44 | CC(C)(CNC1CCCCC1)OC(=O)c1ccccc1 | 94.3%
45 | CCN1C(=O)N(CC)C2C1NN=c1s/c(=C\c3cccnc3)c(=O)n12 (centres undefined) | 23.3%
46 | Oc1ccc2ccccc2c1N=Nc1ccccn1 | -28.6% (active)
47 | CC(C)c1nc(N(C)S(C)(=O)=O)nc(-c2ccc(F)cc2)c1/C=C/[C@@H](O)C[C@@H](O)CC(=O)O | 99.4%
48 | Clc1ccc2c(c1)N(c1ncnc3ccc(-c4cnc5[nH]ccc5c4)cc13)CC2 | -4.95% (active)
49 | CCCCCCCCCCC1CO1 (centres undefined) | 94.1%
50 | O=c1c2ccccc2[nH]n1Cc1ccc2c(c1)OCO2 | 94.5%
51 | CCOc1cccc(/C=N\Nc2nc(=O)cc(C(=O)OC)s2)c1O | 49.9%
52 | COc1cc(-c2nn(-c3cccc(NC(=O)NCCNC(=O)c4cccc(C(F)(F)F)c4)c3)cc2-c2ccncc2)ccc1Cl | 7.11% (active)
53 | O=c1c2ccccc2n(CC(O)CN2CCCC2)c2c(Br)cccc12 (centres undefined) | 97.1%
54 | Cc1nc2nc(N)nc(N)c2nc1C | 97.6%
55 | CC(C)n1cnc2c(Nc3cccc(Cl)c3)nc(N[C@H]3CCCC[C@@H]3N)nc21 | 20%
56 | Clc1ccc2c(NCCCNCc3ccc4c(c3)OCO4)ccnc2c1 | -11.9% (active)
57 | COc1ccc(-c2nc(N3CCCC3=O)sc2Br)cc1OC | 94.8%
58 | CSc1nc2ncncc2[nH]1 | 103%
59 | C=CN(C(=O)N1CCN(c2cc3c(cc2F)c(=O)c(C(=O)O)cn3C2CC2)CC1)c1nc(-c2ccc(C)cc2)cs1 | 44.4%
60 | CCOP(=O)(OCC)/C(=C\N1C(=O)CC(=O)NC1=S)C(=O)OC | 107%
61 | Cc1nc(C)c(C(=O)O)cc1C(=O)O | 109%
62 | COc1cc2c3c(c(=O)oc2cc1OS(=O)(=O)c1ccc(C(F)(F)F)cc1)CCCCC3 | 67%
63 | CC(=O)Nc1cccc(-n2cnc3cc(-c4ccc(O)cc4)ccc32)c1 | -0.935% (active)

Row | SMILES | growth
64 | Fc1ccc(-c2nc(-c3nc4ncccc4[nH]3)cc3c2[nH]c2ccccc23)cc1F | 49.5%
65 | COc1ccc2c3ccnc(C(F)(F)F)c3n(CCCCN)c2c1 | 33.7%
66 | C=C(CNCCO)[C@@H]1CC[C@]2(CO)CC[C@]3(C)[C@H](CC[C@@H]4[C@@]5(C)CCC(NCCc6ccc(O)cc6)C(C)(C)[C@@H]5CC[C@]43C)[C@@H]12 (some centres undefined) | -77.3% (active)
67 | Nc1nc(-c2ccccc2Br)nn1-c1nc2ccccc2s1 | 103%
68 | O=C(c1cc(-c2ccc(Cl)cc2)nc2ccccc12)N1N=C(c2ccccc2)CC1c1cc(-c2ccccc2)nn1-c1ccccc1 (centres undefined) | 89.6%
69 | COc1cc(N2CCC(N(C)C)CC2)ccc1Nc1ncc(Cl)c(Nc2ccccc2P(C)(C)=O)n1 | -38.3% (active)
70 | N#CC1=C(/N=C/c2ccccc2)Oc2c(ccc3ccccc23)C1c1ccc([N+](=O)[O-])cc1 (centres undefined) | 102%
71 | Nc1ncnc2c1c(-c1ccc(Oc3ccccc3)cc1)nn2C[C@@H]1SSC[C@@H]1O | -27.7% (active)
72 | c1ccc(-c2nc(N3CCOCC3)c3c4c(sc3n2)CCCCC4)nc1 | 65.7%
73 | CC1(C)C2CCC(O)(C(=O)O)C1C2 (centres undefined) | 106%
74 | C=CCC(=O)N[C@H](/C=C/C(=O)O)Cc1ccc(-c2cc(Cl)cc(Cl)c2)cc1 | 101%
75 | CNC(=O)c1cc(Oc2ccc3nc(NC(=O)Nc4cc(C(F)(F)F)cc(C(F)(F)F)c4)sc3c2)ccn1 | -31.1% (active)
76 | CCNC(=O)Oc1ccc(/C(=C(\C)c2ccccc2)c2ccc(OCCCN(C)C)cc2)cc1 | 86.6%
77 | Cc1cc(-c2ccc(NS(=O)(=O)c3ccccc3)c(C)c2)ccc1NS(=O)(=O)c1ccccc1 | 80.4% and 101%
78 | C#Cc1cccc(Nc2nc(C)nc3cc(NC(=O)CCl)ccc23)c1 | -78.5% (active)
79 | CC/C(Cc1ccccc1)=C(/c1ccc(O)cc1)c1ccc(OCCN2CCCC2)cc1 | -82.1% (active)
80 | CC(C)NC(=O)c1cc(-c2ccc(NC(=O)Nc3ccc(N4CCOCC4)c(C(F)(F)F)c3)cc2)nc2cccnc12 | 92.1%
81 | O=C(N/N=C/c1cccnc1)c1ccccc1Nc1cccc(C(F)(F)F)c1 | 74.5%
82 | COc1cc(OC)c(/C=C/C(=O)c2c(O)cc(OC)c(C3CCN(C)CC3)c2OC)c(OC)c1 | -91.1% (active)
83 | COc1ccc(-c2nc3c(N)c(CO)cnc3s2)cc1 | 57.6%
84 | COc1ccc(NC(=O)n2nc(/C=C\c3ccc(O)c(OC)c3)cc2/C=C\c2ccc(O)c(OC)c2)cc1 | 34.7%
